# Laboratory results from PubChem BioAssay (NCATS).
# Records with an inconclusive call do not appear. Values without a mark were called inactive. Calls of active or inactive are those of the source. Calls come from the whole dose curve; as a rule, active = well fitted cell-killing curve with a large enough effect; inconclusive = small, poorly fitted or top-dose-only effect, or effect the other way; inactive = flat fitted curve, though single readings scatter. Where a SMILES comes first, the peptide text is derived from it. [ ]: non-standard residue; d: D form. Ala(indol-2-yl) = N[C@@H](Cc1cc2ccccc2[nH]1)C(=O)O; Aib = CC(C)(N)C(=O)O
# System: CAOV3
# Experiment: Primary qHTS to identify gynecologic anti-cancer compounds using libraries of approved drugs and bioactive compounds (AID 1345084); note: nearly all actives have a fitted effect of over 55% in size
# Settings: Gynecologic cancer cell panel viability, ATPlite luminescence, 48 h; series mostly up to 57.5 µM; activity change, negative = cytotoxicity: at the top concentration
# In short: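 Luminescence from the ATPlite ATP-monitoring reagent indicates viable cell number; lower signal means cytotoxicity. Cells received compound 16 h after seeding and were exposed for 48 h across five concentrations.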
# % is set by controls: 0 for no effect and ±100 for the full control effect; potency is the fitted concentration of half-maximal effect.
SMILES,"activity change, negative = cytotoxicity",Potency
CCC(C)/C=C(C)/C=C/C1=CC2=C(Cl)C(=O)C(C)(OC(C)=O)C(=O)C2=CO1 (stereo unspecified),8.44% [at 38.5 µM],–
COC1CC(O[C@H]2CC[C@]3(C)C4CC[C@]5(C)[C@@H](C6=CC(=O)OC6)[C@@H](OC(C)=O)C[C@]5(O)C4CC[C@@H]3C2)OC(C)C1O (stereo partly specified),–,1260 nM (active)
C[C@H]1O[C@@H](O[C@H]2CC[C@]3(C=O)C4CC[C@]5(C)[C@@H](C6=CC(=O)OC6)CC[C@]5(O)[C@@H]4CC[C@]3(O)C2)C[C@@H](O)[C@@H]1O (stereo partly specified),–,112 nM (active)
C=C1[C@@H](C)[C@H]2[C@H](Cc3ccccc3)NC(=O)[C@]23OC(=O)/C=C/C(=O)CCC[C@@H](C)C/C=C/[C@H]3[C@@H]1O,–,12600 nM (active)
COC1CC(O[C@H]2CC[C@@]3(C)C(CCC4C3CC[C@]3(C)[C@@H](C5=CC(=O)OC5)CC[C@]43O)C2)OC(C)C1O (stereo partly specified),–,178 nM (active)
CNC(=O)c1cc(C#N)cc(C)c1NC(=O)c1cc(Br)nn1-c1ncccc1Cl,-2.33%,–
OCc1nnc2n1-c1ccc(Cl)cc1C(c1ccccc1Cl)=NC2,9.72%,–
CC[C@@H]1C[C@H]2CC[C@H](O2)[C@H](C)C(=O)O[C@@H](C)C[C@@H]2CC[C@@H](O2)[C@@H](C)C(=O)O[C@H](CC)C[C@H]2CC[C@H](O2)[C@H](C)C(=O)O[C@@H](C)C[C@@H]2CC[C@@H](O2)[C@@H](C)C(=O)O1,–,398 nM (active)
CO[C@@H]1C[C@H](O[C@H]2CC[C@@]3(C)C(CCC4C3CC[C@]3(C)[C@@H](C5=CC(=O)OC5)[C@@H](OC(C)=O)CC43O)C2)O[C@H](C)[C@@H]1O[C@H]1O[C@H](CO[C@@H]2O[C@H](CO)[C@@H](O)[C@H](O)[C@H]2O)[C@@H](O)[C@H](O)[C@H]1O (stereo partly specified),–,2240 nM (active)
CO[C@H]1C[C@H](O[C@H]2CC[C@@]3(C)C(=CCC4C3CC[C@]3(C)[C@@H](C5=CC(=O)OC5)CC[C@]43O)C2)O[C@@H](C)[C@@H]1O[C@@H]1O[C@H](CO[C@@H]2O[C@H](CO)[C@@H](O)[C@H](O)[C@H]2O)[C@@H](O)[C@H](O)[C@H]1O (stereo partly specified),17.9% [at 11.6 µM],–
c1cncc(OC[C@@H]2CCN2)c1,4.63%,–
CC(=O)OC[C@]12C[C@H](OC(=O)CC(C)C)C(C)=C[C@H]1O[C@@H]1[C@H](O)C[C@@]2(C)[C@]12CO2,–,4470 nM (active)
CNc1ccc2oc(C[C@H]3O[C@@]4(CC[C@H]3C)O[C@H](C(C)C(=O)c3ccc[nH]3)[C@H](C)C[C@H]4C)nc2c1C(=O)O (stereo partly specified),–,22400 nM (active)
C[N@@+]1(CC2CC2)CC[C@]23c4c5ccc(O)c4O[C@H]2C(=O)CC[C@@]3(O)[C@H]1C5,13.2%,–
COc1ccc2c3c([nH]c2c1)C(C=C(C)C)N1C(=O)C2CCCN2C(=O)C1C3 (stereo unspecified),-8.88% [at 38.5 µM],–
CC(C)(NC(=O)[C@@H](N)Cc1ccc(O)cc1)C(=O)N[C@@H](Cc1cc2ccccc2[nH]1)C(=O)N[C@@H](Cc1ccccc1)C(=O)O (H-Y[Aib][Ala(indol-2-yl)]F-OH),2.52% [at 11.6 µM],–
CC[C@H]1C2CC3[C@@H]4N(C)c5ccccc5[C@]45C[C@@H]([C@H]2[C@H]5O)N3[C@@H]1O,9.2% [at 38.5 µM],–
CC(=O)OC[C@]12C[C@H](OC(=O)CC(C)C)C(C)=C[C@H]1O[C@@H]1[C@H](O)[C@@H](OC(C)=O)[C@@]2(C)[C@@]12CO2,–,89.1 nM (active)
C=C(CO)C(=O)O[C@H]1CC(=C)[C@@H]2C[C@H](O)C(=C)[C@@H]2[C@H]2OC(=O)C(=C)[C@@H]21,-0.515% [at 38.5 µM],–
CC1CCCC(=O)CCC/C=C/c2cc(O)cc(O)c2C(=O)O1 (stereo unspecified),9.98% [at 38.5 µM],–
O=C(OC[C@H]1O[C@@H](Oc2ccc(O)cc2CO)[C@H](O)[C@@H](O)[C@@H]1O)c1ccccc1,12.5% [at 25.3 µM],–
CC(=O)OC[C@]12C[C@H](O)C(C)=C[C@H]1O[C@@H]1[C@H](O)[C@@H](O)[C@@]2(C)[C@]12CO2,–,3980 nM (active)
CC[C@H]1C[C@@H]2CC[C@@H](O2)[C@@H](C)C(=O)O[C@H](CC)C[C@H]2CC[C@H](O2)[C@H](C)C(=O)O[C@@H](C)C[C@@H]2CC[C@@H](O2)[C@@H](C)C(=O)O[C@H](CC)C[C@H]2CC[C@H](O2)[C@H](C)C(=O)O1,–,398 nM (active)
CO[C@H]1[C@H](O)[C@H](O[C@H]2CC[C@]3(C=O)C4CC[C@]5(C)[C@H](C6=CC(=O)OC6)CC[C@]5(O)C4CC[C@@H]3C2)O[C@@H](C)[C@@H]1O (stereo partly specified),–,100 nM (active)
CO[C@H]1[C@@H](O)[C@@H](C)O[C@@H](O[C@@H]2C=C3C(OC(C)=O)CC4(O)C(CC[C@]5(C)[C@@H](C6=CC(=O)OC6)CC[C@]45O)[C@@]3(C)CC2)[C@@H]1O (stereo partly specified),–,501 nM (active)
CN(C)c1cc2c(cc1Sc1nc3c(N)nccc3n1CCNCC(C)(C)C)OCO2,–,1120 nM (active)
